# Assay results reported in PubChem BioAssay AID1159580 (chemical genetic matrix, 2015).
# In all, about 5,500 compounds went through this assay and about 2,000 (36%) were called active. About 18% were inconclusive and are not listed. The list shows a part of the results. A number with no mark means an inactive call. Rule as the data show it: active = normalized growth mostly below about 0.91 (no sharp cut-off); inconclusive = no clear call, values can overlap the other calls; inactive = mostly above about 0.92.
# Experiment: chemical genetic growth profiling, strain panel (AID 1159580);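 also: tested at 20 µM; growth read once vehicle control cultures reached saturation at 30 °C; 1 = growth at the plate median or of vehicle wells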
# Settings: growth OD
smiles,measurement,setting,value
CC(=O)Nc1nnc(S(N)(=O)=O)s1,normalized growth,"S. cerevisiae deletion strains, locus YKL009W, strain mrt4, stronger effect = lower value",1.03
same,normalized growth,"S. cerevisiae deletion strains, locus YKL068W, stronger effect = lower value",1
same,normalized growth,"S. cerevisiae deletion strains, locus YKL085W, strain MDH1 (second series), stronger effect = lower value",1.01
same,normalized growth,"S. cerevisiae deletion strains, locus YKL085W, strain MDH1, stronger effect = lower value",1.01
same,normalized growth,"S. cerevisiae deletion strains, locus YKL160W, strain elf1, stronger effect = lower value",1
same,normalized growth,"S. cerevisiae deletion strains, locus YKL190W, strain CNB1, stronger effect = lower value",0.569 (active)
same,normalized growth,"S. cerevisiae deletion strains, locus YKR001C, strain vps1, stronger effect = lower value",0.884 (active)
same,normalized growth,"S. cerevisiae deletion strains, locus YKR026C, strain gcn3, stronger effect = lower value",1
same,normalized growth,"S. cerevisiae deletion strains, locus YKR091W, strain srl3, stronger effect = lower value",1.01
same,normalized growth,"S. cerevisiae deletion strains, locus YLL001W, strain dnm1, stronger effect = lower value",1.01
same,normalized growth,"S. cerevisiae deletion strains, locus YLL026W, stronger effect = lower value",1.01
same,normalized growth,"S. cerevisiae deletion strains, locus YLL041C, strain sdh2, stronger effect = lower value",1.01
same,normalized growth,"S. cerevisiae deletion strains, locus YLR027C, strain aat2, stronger effect = lower value",1.01
same,normalized growth,"S. cerevisiae deletion strains, locus YLR039C, strain RIC1, stronger effect = lower value",0.423 (active)
same,normalized growth,"S. cerevisiae deletion strains, locus YLR058C, strain SHM2, stronger effect = lower value",0.837 (active)
same,normalized growth,"S. cerevisiae deletion strains, locus YLR102C, strain apc9, stronger effect = lower value",0.99
same,normalized growth,"S. cerevisiae deletion strains, locus YLR113W, strain HOG1, stronger effect = lower value",0.982
same,normalized growth,"S. cerevisiae deletion strains, locus YLR221C, strain rsa3, stronger effect = lower value",0.986
same,normalized growth,"S. cerevisiae deletion strains, locus YLR258W, strain gsy2, stronger effect = lower value",1.01
same,normalized growth,"S. cerevisiae deletion strains, locus YLR262C, strain YPT6 (second series), stronger effect = lower value",1.04
same,normalized growth,"S. cerevisiae deletion strains, locus YLR262C, strain YPT6, stronger effect = lower value",0.321 (active)
same,normalized growth,"S. cerevisiae deletion strains, locus YLR268W, strain sec22, stronger effect = lower value",0.895
same,normalized growth,"S. cerevisiae deletion strains, locus YLR320W, strain mms22, stronger effect = lower value",0.99
same,normalized growth,"S. cerevisiae deletion strains, locus YLR330W, strain CHS5, stronger effect = lower value",0.557 (active)
same,normalized growth,"S. cerevisiae deletion strains, locus YLR342W, strain FKS1 (second series), stronger effect = lower value",0.496 (active)
same,normalized growth,"S. cerevisiae deletion strains, locus YLR342W, strain FKS1, stronger effect = lower value",1.02
same,normalized growth,"S. cerevisiae deletion strains, locus YLR357W, strain rsc2, stronger effect = lower value",1
same,normalized growth,"S. cerevisiae deletion strains, locus YLR370C, strain arc18, stronger effect = lower value",0.996
same,normalized growth,"S. cerevisiae deletion strains, locus YLR371W, strain rom2, stronger effect = lower value",0.945
same,normalized growth,"S. cerevisiae deletion strains, locus YLR384C, strain iki3, stronger effect = lower value",1
same,normalized growth,"S. cerevisiae deletion strains, locus YLR418C, strain cdc73, stronger effect = lower value",0.637 (active)
same,normalized growth,"S. cerevisiae deletion strains, locus YML016C, strain PPZ1, stronger effect = lower value",0.412 (active)
same,normalized growth,"S. cerevisiae deletion strains, locus YML032C, strain rad52, stronger effect = lower value",1.01
same,normalized growth,"S. cerevisiae deletion strains, locus YML120C, strain ndi1, stronger effect = lower value",1.02
same,normalized growth,"S. cerevisiae deletion strains, locus YML124C, strain tub3, stronger effect = lower value",1.01
same,normalized growth,"S. cerevisiae deletion strains, locus YMR058W, strain fet3, stronger effect = lower value",1.02
same,normalized growth,"S. cerevisiae deletion strains, locus YMR078C, strain ctf18, stronger effect = lower value",0.994
same,normalized growth,"S. cerevisiae deletion strains, locus YMR125W, strain sto1, stronger effect = lower value",0.989
same,normalized growth,"S. cerevisiae deletion strains, locus YMR129W, stronger effect = lower value",1.02
same,normalized growth,"S. cerevisiae deletion strains, locus YMR205C, strain PFK2, stronger effect = lower value",1.01
same,normalized growth,"S. cerevisiae deletion strains, locus YMR223W, strain ubp8, stronger effect = lower value",0.904
same,normalized growth,"S. cerevisiae deletion strains, locus YMR231W, strain pep5, stronger effect = lower value",0.993
same,normalized growth,"S. cerevisiae deletion strains, locus YMR263W, strain SAP30, stronger effect = lower value",0.809 (active)
same,normalized growth,"S. cerevisiae deletion strains, locus YMR307W, strain GAS1, stronger effect = lower value",0.439 (active)
same,normalized growth,"S. cerevisiae deletion strains, locus YNL067W, strain RPL9B, stronger effect = lower value",0.755 (active)
same,normalized growth,"S. cerevisiae deletion strains, locus YNL071W, strain lat1, stronger effect = lower value",1.01
same,normalized growth,"S. cerevisiae deletion strains, locus YNL128W, strain TEP1, stronger effect = lower value",1
same,normalized growth,"S. cerevisiae deletion strains, locus YNL175C, strain NOP13, stronger effect = lower value",1.03
same,normalized growth,"S. cerevisiae deletion strains, locus YNL183C, strain NPR1, stronger effect = lower value",0.959
same,normalized growth,"S. cerevisiae deletion strains, locus YNL197C, strain WHI3, stronger effect = lower value",1
same,normalized growth,"S. cerevisiae deletion strains, locus YNL209W, strain ssb2, stronger effect = lower value",1.01
same,normalized growth,"S. cerevisiae deletion strains, locus YNL224C, strain SQS1, stronger effect = lower value",0.996
same,normalized growth,"S. cerevisiae deletion strains, locus YNL233W, strain BNI4, stronger effect = lower value",0.792 (active)
same,normalized growth,"S. cerevisiae deletion strains, locus YNL248C, strain rpa49, stronger effect = lower value",0.971
same,normalized growth,"S. cerevisiae deletion strains, locus YNL250W, strain rad50, stronger effect = lower value",1.01
same,normalized growth,"S. cerevisiae deletion strains, locus YNL271C, strain bni1, stronger effect = lower value",1.01
same,normalized growth,"S. cerevisiae deletion strains, locus YNL298W, strain CLA4, stronger effect = lower value",1
same,normalized growth,"S. cerevisiae deletion strains, locus YNL307C, strain MCK1, stronger effect = lower value",0.846 (active)
same,normalized growth,"S. cerevisiae deletion strains, locus YNL322C, strain KRE1 (second series), stronger effect = lower value",1.01
same,normalized growth,"S. cerevisiae deletion strains, locus YNL322C, strain KRE1, stronger effect = lower value",0.592 (active)
same,normalized growth,"S. cerevisiae deletion strains, locus YNR049C, strain mso1, stronger effect = lower value",1.02
same,normalized growth,"S. cerevisiae deletion strains, locus YNR052C, strain pop2, stronger effect = lower value",0.995
same,normalized growth,"S. cerevisiae deletion strains, locus YOL006C, strain TOP1, stronger effect = lower value",0.141 (active)
same,normalized growth,"S. cerevisiae deletion strains, locus YOL012C, strain htz1",0.275
same,normalized growth,"S. cerevisiae deletion strains, locus YOL147C, strain pex11, stronger effect = lower value",1.01
same,normalized growth,"S. cerevisiae deletion strains, locus YOR001W, strain rrp6, stronger effect = lower value",1.02
same,normalized growth,"S. cerevisiae deletion strains, locus YOR061W, strain CKA2, stronger effect = lower value",0.702 (active)
same,normalized growth,"S. cerevisiae deletion strains, locus YOR069W, strain VPS5, stronger effect = lower value",0.826 (active)
same,normalized growth,"S. cerevisiae deletion strains, locus YOR070C, strain gyp1, stronger effect = lower value",1
same,normalized growth,"S. cerevisiae deletion strains, locus YOR080W, strain dia2, stronger effect = lower value",1.01
same,normalized growth,"S. cerevisiae deletion strains, locus YOR083W, strain WHI5 (second series), stronger effect = lower value",1.02
same,normalized growth,"S. cerevisiae deletion strains, locus YOR083W, strain WHI5, stronger effect = lower value",0.993
same,normalized growth,"S. cerevisiae deletion strains, locus YOR106W, strain vam3, stronger effect = lower value",1.02
same,normalized growth,"S. cerevisiae deletion strains, locus YOR136W, strain idh2, stronger effect = lower value",0.979
same,normalized growth,"S. cerevisiae deletion strains, locus YOR144C, strain elg1, stronger effect = lower value",1.01
same,normalized growth,"S. cerevisiae deletion strains, locus YOR184W, strain ser1, stronger effect = lower value",0.885
same,normalized growth,"S. cerevisiae deletion strains, locus YOR231W, strain MKK1, stronger effect = lower value",0.987
same,normalized growth,"S. cerevisiae deletion strains, locus YOR265W, strain rbl2, stronger effect = lower value",1.01
same,normalized growth,"S. cerevisiae deletion strains, locus YOR270C, strain vph1, stronger effect = lower value",1
same,normalized growth,"S. cerevisiae deletion strains, locus YOR290C, strain snf2, stronger effect = lower value",1
same,normalized growth,"S. cerevisiae deletion strains, locus YOR316C, strain cot1, stronger effect = lower value",0.982
same,normalized growth,"S. cerevisiae deletion strains, locus YPL051W, strain arl3, stronger effect = lower value",1
same,normalized growth,"S. cerevisiae deletion strains, locus YPL078C, strain atp4, stronger effect = lower value",1.02
same,normalized growth,"S. cerevisiae deletion strains, locus YPL106C, strain sse1, stronger effect = lower value",0.998
same,normalized growth,"S. cerevisiae deletion strains, locus YPL240C, strain hsp82, stronger effect = lower value",1
same,normalized growth,"S. cerevisiae deletion strains, locus YPL241C, strain CIN2, stronger effect = lower value",0.645 (active)
same,normalized growth,"S. cerevisiae deletion strains, locus YPL256C, strain CLN2, stronger effect = lower value",0.992
same,normalized growth,"S. cerevisiae deletion strains, locus YPR119W, strain clb2, stronger effect = lower value",1.01
same,normalized growth,"S. cerevisiae deletion strains, locus YPR141C, strain kar3, stronger effect = lower value",1.01
same,normalized growth,"S. cerevisiae deletion strains, locus YPR163C, strain tif3, stronger effect = lower value",0.987
same,normalized growth,"S. cerevisiae deletion strains, locus YPR167C, strain met16, stronger effect = lower value",0.964
same,normalized growth,"S. cerevisiae deletion strains, strain wtn01, stronger effect = lower value",0.874 (active)
same,normalized growth,"S. cerevisiae strains, strain wild type, stronger effect = lower value",0.533 (active)
